Source: PubChem BioAssay (National Center for Advancing Translational Sciences (NCATS))
KB-V1 cytotox: qHTS assay for MDR1-selective chemotherapeutics: Primary screen using the drug-selected MDR subline cells KB-V1; 3.4% of 400,000 active; KB-V1 MDR cells viability, CellTiter-Glo, 72 h; Potency, µM (highest dose often 46.1 µM), actives largely listed as cytotoxic; also: % is scaled to controls: 0 for no effect and ±100 for the full control effect; nearly all actives have a fitted effect of over 60% in size
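KB-V1 MDR subline cells in DMEM (phenol-red free, 10% FBS) exposed to compounds in qHTS concentration series for 72 h at 37 degrees C. Viability read by CellTiter-Glo luminescence; concentration-effect curves fitted after normalization and correction.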
MCF10A rerep: A quantitative high throughput screen for small molecules that induce DNA re-replication in MCF 10a normal breast cells. MCF 10A DNA re-replication, Hoechst nuclear intensity, 48 h. Potency, µM (top dose mostly 46.1 µM), inactives show at the highest dose activity, positive = re-replication, most hits filed as activators. 2.9% of 350,000 active; also: % of control where 0% means no effect; nearly all actives have a fitted effect of over 50% in size
HT1080-NT tox: qHTS for induction of synthetic lethality in tumor cells producing 2HG: qHTS for the HT-1080-NT fibrosarcoma cell line. AID 686970, 2013. Potency, µM (series often up to 46.1 µM), without a hit: top-dose activity, negative = less viability, usual class: cytotoxic. 1.6% of 360,000 active. HT-1080-NT fibrosarcoma viability, CellTiter-Glo ATP luminescence, 48 h;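 also: NT is the 2HG producing partner of a matched IDH1 knockdown line; 0% = DMSO-treated cells and -100% = media-only wells without cells; nearly all actives have a fitted effect of over 55% in size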
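Luminescent CellTiter-Glo readout after 48 hours of compound exposure at 37 degrees C defined viability of HT-1080-NT cells. Activity was normalized to DMSO wells and cell-free media wells; concentration-response curves were fitted and assigned curve classes.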
KB-3-1 tox: qHTS assay for MDR1-selective chemotherapeutics: Primary screen using the parental adenocarcinoma cell KB-3-1. KB-3-1 viability, CellTiter-Glo ATP luminescence, 72 h. Potency, µM (doses to about 46.1 µM), actives largely listed as cytotoxic. 1.4% of 400,000 active. AID 1347075, 2019; also: % is scaled to controls: 0 for no effect and ±100 for the full control effect; nearly all actives have a fitted effect of over 60% in size
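Viability of parental KB-3-1 cells, measured by CellTiter-Glo luminescence, followed a 72 h incubation at 37 °C with pinned compounds in phenol-red-free DMEM containing 10% FBS.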
SW480 rereplic: A quantitative high throughput screen for small molecules that induce DNA re-replication in SW480 colon adenocarcinoma cells. 1.8% of 340,000 active. Potency, µM (top dose mostly 46.1 µM), without a hit: top-dose re-replication activation, usual class: activators. SW480 DNA re-replication, Hoechst DNA content imaging, 48 h; also: % of control where 0% means no effect; nearly all actives have a fitted effect of over 55% in size
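Image-based read-out: total Hoechst fluorescence of nuclei (405 nm excitation, 500-530 nm emission), with hits raising the fraction of high-intensity nuclei. SW480 colon cells incubated 48 hr with compounds at 37 C.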
HT1080 IDH1KD tx: qHTS for induction of synthetic lethality in tumor cells producing 2HG: qHTS for the HT-1080-IDH1KD cell line; Potency, µM (titrated, usually from 46.1 µM), without a hit: at the top dose activity, negative = toxicity, hits mostly cytotoxic; HT-1080 IDH1 knockdown viability, ATP luminescence, 48 h; 2% of 360,000 active; AID 686971, 2013;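 also: 0% = DMSO wells and -100% = cell-free medium wells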
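CellTiter-Glo luminescence after 48 h compound exposure at 37 degrees C of IDH1-knockdown HT-1080 cells in 5% FBS RPMI. %Activity scaled between DMSO wells and cell-free media wells, with curves fitted and assigned curve classes.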
Active calls of the source: *; [ ] = another dose, or the depositor's remark. Compounds with a hit are over-represented: about 8% of the library has one in this group of screens. Calls follow the shape of the dose curve; as a rule, active = well fitted curve in the direction sought with a large enough effect; inconclusive = small, poorly fitted or top-dose-only effect, or another doubt; inactive = no such curve, though single readings can be large; an effect the other way counts as inactive or inconclusive. Potency is read from the fitted curve at half-maximal effect.

Results for Cc1ccc(-c2cc(-c3ccc4c(c3)NC(=O)CO4)nc3c2COc2ccccc2-3)cc1 ?
KB-V1 cytotox: inactive; KB-3-1 tox: inactive

Results for COCc1ccc(C(=O)Nc2cccc(S(=O)(=O)N(C)c3ccccc3)c2)cc1 ?
KB-V1 cytotox: inconclusive; MCF10A rerep: 18%; HT1080-NT tox: 6.5µM*; KB-3-1 tox: inactive; SW480 rereplic: -4%; HT1080 IDH1KD tx: -16%

What do the screens show for `CC(C)OCCCn1c(=O)c2ccccc2n2c(-c3cc(Cl)ccc3O)nnc12`?
KB-V1 cytotox: inactive; KB-3-1 tox: inactive

What do the screens show for `O=[N+]([O-])c1ccc(/C=C2\C=Cc3ccccc32)cc1`?
KB-V1 cytotox: inactive; KB-3-1 tox: inactive

What do the screens show for `Cc1cc(C=Nc2ccc(/C=C/c3ccnc4ccccc34)cc2)ccc1N(C)C`?
KB-V1 cytotox: inactive; KB-3-1 tox: inactive

How did Cc1ccc(-n2c3c(c(O)c(-c4ccccc4)c2=O)C(=O)CC(C)(C)C3)cc1 do in these assays?
KB-V1 cytotox: 12µM*; MCF10A rerep: 9%; HT1080-NT tox: 1%; KB-3-1 tox: inactive; SW480 rereplic: inconclusive; HT1080 IDH1KD tx: 6%

What do the screens show for `Cc1ccc2c(c1)N(CC(=O)OC(CC(C)C)C(=O)NC1CCCC1)C(=O)CO2` (stereo not drawn)?
KB-V1 cytotox: 3.7µM*; MCF10A rerep: inconclusive; HT1080-NT tox: 5%; KB-3-1 tox: inactive; SW480 rereplic: 2%; HT1080 IDH1KD tx: -22%

How did S=C(Nc1ccc(Cl)cc1)NC1CC2CCC(C1)N2Cc1ccccc1 (stereo not drawn) do in these assays?
KB-V1 cytotox: inconclusive; MCF10A rerep: inconclusive; HT1080-NT tox: inconclusive; KB-3-1 tox: inconclusive; SW480 rereplic: 14%; HT1080 IDH1KD tx: 18µM*

Results for CCC(=O)Oc1oc(-c2ccccc2)nc1C=Nc1ccccc1OC ?
KB-V1 cytotox: inactive; MCF10A rerep: 18µM*; HT1080-NT tox: 1%; KB-3-1 tox: inactive; SW480 rereplic: inconclusive; HT1080 IDH1KD tx: 3%

How did O=C(CCc1ccccc1)Nc1ccncc1 do in these assays?
KB-V1 cytotox: inconclusive; MCF10A rerep: 1%; HT1080-NT tox: 3%; KB-3-1 tox: inconclusive; SW480 rereplic: 4%; HT1080 IDH1KD tx: 4%

What do the screens show for `CCOC(=O)c1c(S(=O)(=O)N2CCCC(C(=O)N3CCN(c4cccc(C)c4C)CC3)C2)c(C)n(C)c1C` (stereo not drawn)?
KB-V1 cytotox: inactive; KB-3-1 tox: inactive

What do the screens show for `COc1cccc(CNC(=O)CSC2=Nc3ccccc3N=C(c3ccc(F)cc3)C2)c1`?
KB-V1 cytotox: inactive; KB-3-1 tox: inactive

What do the screens show for `O=C(O)c1ccc(S(=O)(=O)N(Cl)Cl)cc1`?
MCF10A rerep: 7%; SW480 rereplic: -12%

How did Nc1nc(CCl)nc(Nc2cccc3ccccc23)n1 do in these assays?
KB-V1 cytotox: inconclusive; MCF10A rerep: inconclusive; HT1080-NT tox: 0.52µM*; KB-3-1 tox: inconclusive; SW480 rereplic: inconclusive; HT1080 IDH1KD tx: inconclusive

Results for Cc1ccc(C(=O)N2CCN(Cc3ccc4c(c3)OCO4)CC2)c(Cl)c1 ?
KB-V1 cytotox: inactive; MCF10A rerep: 7%; HT1080-NT tox: -10%; KB-3-1 tox: inconclusive; SW480 rereplic: 0%; HT1080 IDH1KD tx: 16µM*

Results for COC(=O)CN1C(=S)N(Cc2ccccc2)C(=O)C1CC(=O)Nc1ccc(Br)cc1 (stereo not drawn) ?
KB-V1 cytotox: inactive; MCF10A rerep: 18µM*; HT1080-NT tox: inconclusive; KB-3-1 tox: inactive; SW480 rereplic: inconclusive; HT1080 IDH1KD tx: inconclusive

What do the screens show for `CCc1cccc(NC(=O)Cn2nc(C)c3sc4ccccc4c3c2=O)c1`?
KB-V1 cytotox: inactive; KB-3-1 tox: inactive

What do the screens show for `N#CC(C#N)=c1ccc2c(c1)N1C3=C(CCCC3)CC3CCCCC31N=2` (stereo not drawn)?
KB-V1 cytotox: inconclusive; MCF10A rerep: 28%; HT1080-NT tox: 0%; KB-3-1 tox: inconclusive; SW480 rereplic: -2%; HT1080 IDH1KD tx: -1%

How did COc1cccc(CNC(=O)c2cc(S(=O)(=O)N3CCCCC3)cn2C)c1 do in these assays?
KB-V1 cytotox: inactive; KB-3-1 tox: inactive

What do the screens show for `COc1ccc(C(=O)NCc2ccc3c(c2)OCO3)cc1S(=O)(=O)N(C)Cc1ccccc1`?
KB-V1 cytotox: 9.2µM*; MCF10A rerep: 1%; HT1080-NT tox: -9%; KB-3-1 tox: inactive; SW480 rereplic: -2%; HT1080 IDH1KD tx: -10%

What do the screens show for `CN1CCc2c(OCC(=O)N3N=C(c4cccs4)CC3c3ccc(F)cc3)cccc2C1=O` (stereo not drawn)?
KB-V1 cytotox: inactive; MCF10A rerep: -8%; HT1080-NT tox: 23µM*; KB-3-1 tox: inconclusive; SW480 rereplic: 22%; HT1080 IDH1KD tx: inconclusive

How did COc1ccc(OC)c(C(=O)CN2CCN(S(=O)(=O)c3ccc(Br)cc3)CC2)c1 do in these assays?
KB-V1 cytotox: inactive; MCF10A rerep: 23µM*; HT1080-NT tox: -3%; KB-3-1 tox: inactive; SW480 rereplic: inconclusive; HT1080 IDH1KD tx: -2%

What do the screens show for `CCCCOc1ccc(NC2=NC3(CCCC3)N=C(N)N2)cc1`?
KB-V1 cytotox: inactive; MCF10A rerep: inconclusive; HT1080-NT tox: inconclusive; KB-3-1 tox: 7.3µM*; SW480 rereplic: 1%; HT1080 IDH1KD tx: inconclusive

Results for Cc1ccc(NC(=O)c2cc(S(=O)(=O)N3CCCCC3)c[nH]2)cc1N(C)C ?
KB-V1 cytotox: inactive; KB-3-1 tox: inactive

How did COc1ccccc1CCn1cnc(C)c1CC(C)C do in these assays?
KB-V1 cytotox: inactive; HT1080-NT tox: inconclusive; KB-3-1 tox: inconclusive; HT1080 IDH1KD tx: inconclusive

Results for COc1ccc(C(=O)CSc2nnc(-c3ccco3)c(-c3ccco3)n2)cc1 ?
KB-V1 cytotox: inactive; MCF10A rerep: 4%; HT1080-NT tox: -2%; KB-3-1 tox: inconclusive; SW480 rereplic: 6.5µM*; HT1080 IDH1KD tx: -2%

What do the screens show for `CCn1cc(CN2CCCC(C(=O)Nc3cccc(-c4cc5ccccc5[nH]4)c3)C2)cn1` (stereo not drawn)?
KB-V1 cytotox: inconclusive; MCF10A rerep: inconclusive; HT1080-NT tox: 16µM*; KB-3-1 tox: inactive; SW480 rereplic: inconclusive; HT1080 IDH1KD tx: inconclusive

Results for O=C(CCNS(=O)(=O)c1cccc2nonc12)NC1CCCc2ccccc21 (stereo not drawn) ?
KB-V1 cytotox: 23µM*; MCF10A rerep: 18%; HT1080-NT tox: -4%; KB-3-1 tox: inactive; SW480 rereplic: 6%; HT1080 IDH1KD tx: -8%
